This passage reports Potency and activation results from PubChem BioAssay (Tox21).

Where “and” joins values, the source holds several entries; their conditions need not be identical. Equal values may be shown once. Inconclusive results are not listed. A call without a number means that no potency is given here. Calls of active or inactive are those of the source. The call rests on the fitted dose curve; in most records, active means well fitted activation curve with a large enough effect in the signal ratio in the repeat runs (not every such curve was filed as active); inconclusive means weak or mixed curves, or effect the other way; inactive means no such curve, though single readings can be large or run the other way; the % refers to the signal ratio.
Potency means the concentration at half of the fitted maximal effect.

A short description of this experiment: qHTS assay for small molecule agonists of the antioxidant response element (ARE) signaling pathway (AID 743202). The conditions noted are these: HepG2 ARE-bla reporter, beta-lactamase FRET, 16 h; series mostly up to 73.3 µM. An excerpt:
U.S. Tox21 Program National Center for Advancing Translational Sciences [NCATS] NIH Chemical Genomics Center [NCGC] U.S. Environmental Protection Agency [EPA] National Institutes of Environmental Health Sciences [NIEHS] National Toxicology Program [NTP] U.S. Food and Drug Administration [FDA] Tox21 Assay Overview: Oxidative stress has been implicated in the pathogenesis of a variety of diseases ranging from cancer to neurodegeneration. The antioxidant response element (ARE) signaling pathway plays an important role in the amelioration of oxidative stress. The CellSensor ARE-bla HepG2 cell line (Invitrogen) can be used for analyzing the Nrf2/antioxidant response signaling pathway. Nrf2 (NF-E2-related factor 2) and Nrf1 are transcription factors that bind to AREs and activate these genes. The CellSensor ARE-bla Hep G2 cell line contains a beta-lactamase reporter gene under control of the Antioxidant Response Element (ARE) stably integrated into HepG2 cells. The activation of the report gene under culture conditions can be detected by fluorescence intensity. This cell line has been used to screen the Tox21 10K compound library to identify agonists that induce oxidative stress.
Tox21 Assay Protocol Summary: The ARE-bla cells were dispensed at 2,000 cells/5 ul/well in 1536-well black wall/clear bottom plates using a Multidrop dispenser. After the assay plates were incubated at a 37 C/5% CO2 incubator for 5 hours, 23 nL of compounds dissolved in DMSO, positive controls or DMSO only was transferred to the assay plate by a pin tool. The plates were incubated at 37 C for 16 hours. After 1 uL of LiveBLAzer B/G FRET substrate was added using a Flying Reagent Dispenser, the plates were incubated at room temperature for 2 hours, and fluorescence intensity was measured by an Envision plate reader.
Background: qHTS replaces the single test concentration by a dilution series.
For `COC(=O)C1=C(C)NC(C)=C(C(=O)OC)C1c1ccccc1[N+](=O)[O-]`, the Potency result is “inactive”.

In the case of `CCCCCCCCCCCCCC=O`, the activation is -7.51% [at 8.36 µM] (inactive).

For `O=C(O)CN(CCOCCOCCN(CC(=O)O)CC(=O)O)CC(=O)O`, the activation was 8.1% [at 0.756 µM] (inactive).

Consider `O=C(O)c1ccccc1OP(=O)(O)O`, for which the Potency entry is “inactive”.

In the case of `Cc1nc2c([nH]1)c(=O)n(C)c(=O)n2Cc1ccco1`, the Potency entry is “inactive”.

With `CCCCCCCCCCCCCCCCC`, the Potency entry was “inactive”.

Regarding `CCSC(=O)N(CC(C)C)CC(C)C`, the Potency entry was “inactive”.

With `O=c1cc(CO)occ1O`, the Potency result was “inactive”.

As for `Nc1ccccc1S(=O)(=O)O`, the Potency result was “inactive”.

On to `CC(C)OC(=O)c1ccccc1`, for which the Potency entry was “inactive”.

For the molecule `N=c1nc(N2CCCCC2)cc(N)n1O`, the Potency result is “inactive”.

Consider `NCCc1cnc[nH]1`, for which the Potency entry is “inactive”.

Take `CC(C)CNCC(C)C`: the Potency result is “inactive”.

As for `Nc1c[n+](N2CCOCC2)no1`, the Potency entry is “inactive”.

With `NS(=O)(=O)c1ccc(C(=O)O)cc1`, the Potency entry is “inactive”.

On to `Nc1nc2c(ncn2COC(CO)CO)c(=O)[nH]1`, for which the Potency result is “inactive”.

Consider `OC[C@]1(O)OC[C@@H](O)[C@H](O)[C@@H]1O`, for which the Potency entry was “inactive”.

With `OCCCC1CCCCC1`, the Potency entry was “inactive”.

For the molecule `C=C[Si](OC(=C)C)(OC(=C)C)OC(=C)C`, the Potency result was “inactive”.

For the molecule `FC(F)OC(Cl)C(F)(F)F` (stereo not given), the Potency result was “inactive”.

Consider `Cn1cc(S(C)=O)c(=O)c2ccc(F)cc21` (stereo not given), for which the Potency result was “inactive”.

Turning to `CCn1nc(C(=O)O)c(=O)c2cc3c(cc21)OCO3`, the Potency result is “inactive”.

In the case of `OC1CCCCC1c1ccccc1` (stereo not given), the Potency entry is “inactive”.

Regarding `CC(C)(C)c1ccc(O)c(O)c1`, the Potency is 28.2 µM (active) and 24.3 µM (active).

In the case of `CO[C@]12C[C@@H](COC(=O)c3cncc(Br)c3)CN(C)[C@@H]1Cc1cn(C)c3cccc2c13`, the Potency entry is “inactive”.

Consider `COc1c(N2C[C@@H]3CCCN[C@@H]3C2)c(F)cc2c(=O)c(C(=O)O)cn(C3CC3)c12`, for which the Potency result is “inactive”.

As to `NC(=O)COCCN1CCN(C(c2ccccc2)c2ccc(Cl)cc2)CC1` (stereo not given), the Potency entry is “inactive”.

As to `C[C@H](NC(CCc1ccccc1)C(=O)O)C(=O)N1CCC[C@H]1C(=O)O` (stereo not given in full), the Potency entry was “inactive”.

Turning to `Cc1cc(O)cc2c1O[C@](C)(CCC[C@H](C)CCC[C@H](C)CCCC(C)C)CC2`, the Potency result was “inactive”.

`CCN1CCC[C@H]1CNC(=O)c1c(O)c(Cl)cc(Cl)c1OC`: the Potency entry is “inactive”.

Consider `CC1(C)CO[C@@H](CC(=O)O)CN1`, for which the Potency result was “inactive”.

On to `CN(C)CCCN1c2ccccc2CCc2ccc(Cl)cc21`, for which the Potency entry is “inactive”.

With `c1ccc([C@H]2CN3CCSC3=N2)cc1`, the Potency entry is “inactive”.

For the molecule `NS(=O)(=O)c1cc2c(cc1Cl)NC(C1CC3C=CC1C3)NS2(=O)=O` (stereo not given), the Potency entry is “inactive”.

Regarding `CC(=O)Nc1c(I)cc(I)c(C(=O)O)c1I`, the Potency result was “inactive”.

Take `COc1ccccc1OCC(O)CN1CCN(CC(=O)Nc2c(C)cccc2C)CC1` (stereo not given): the Potency entry was “inactive”.

With `CCOC(=O)[C@H](CCc1ccccc1)N[C@@H](C)C(=O)N1[C@H](C(=O)O)C[C@@H]2CCC[C@@H]21`, the Potency result is “inactive”.

Regarding `CCCCCOC(=O)CCCCC`, the Potency entry is “inactive”.

For the molecule `CCO/C([O-])=N/c1c[n+](N2CCOCC2)no1`, the Potency entry was “inactive”.

In the case of `CCCc1cc(C(N)=S)ccn1`, the Potency entry is “inactive”.
